Measurements reported in PubChem BioAssay AID1159580 (chemical genetic matrix, 2015).
“And” between values parts separate entries of the source, which are not always exact repeats. Identical values can stand only once. Hit rate of the full screen: of about 5,500 compounds, about 2,000 (36%) were called active. Not shown: some 18% with an inconclusive outcome. No stated cut-off is given here; in the data, active means normalized growth mostly below about 0.91 (no sharp cut-off); inconclusive means no clear call, values can overlap the other calls; inactive means mostly above about 0.92. Some of the results follow.

Assay: chemical genetic growth profiling, strain panel (AID 1159580);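 further: tested at 20 µM; growth read once vehicle control cultures reached saturation at 30 °C; 1 = growth at the plate median or of vehicle wells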
Conditions: S. cerevisiae deletion strains, growth OD

Measured: normalized growth

COc1cc([C@@H]2c3cc4c(cc3[C@H](O)[C@H]3COC(=O)[C@@H]23)OCO4)cc(OC)c1OC
inactive: locus YAL021C, strain ccr4, stronger effect = lower value 1 | locus YAL026C, strain drs2, stronger effect = lower value 1.03 | locus YAL030W, strain snc1, stronger effect = lower value 1.02 | locus YBL061C, strain skt5, stronger effect = lower value 1 | locus YBR009C, strain hhf1, stronger effect = lower value 1 | locus YBR021W, strain FUR4, stronger effect = lower value 1.04 | locus YBR023C, strain chs3, stronger effect = lower value 1.02 | locus YBR171W, strain sec66, stronger effect = lower value 1.02 | locus YBR229C, strain ROT2, stronger effect = lower value 1 | locus YBR231C, strain swc5, stronger effect = lower value 1.02 | locus YBR279W, strain paf1, stronger effect = lower value 1.02 | locus YCL011C, strain gbp2, stronger effect = lower value 1.02 | locus YCL016C, strain dcc1, stronger effect = lower value 1.01 | locus YCL029C, strain bik1, stronger effect = lower value 0.983 | locus YCL069W, strain vba3, stronger effect = lower value 1.02 | locus YCR088W, strain abp1, stronger effect = lower value 1.02 | locus YDL005C, strain med2, stronger effect = lower value 1.02 | locus YDL035C, strain GPR1, stronger effect = lower value 0.991 | locus YDL040C, strain nat1, stronger effect = lower value 1.02 | locus YDL074C, strain BRE1, stronger effect = lower value 0.949 | locus YDL101C, strain DUN1, stronger effect = lower value 1.01 | locus YDL134C, strain PPH21, stronger effect = lower value 1.03 | locus YDL185W, strain tfp1, stronger effect = lower value 0.945 | locus YDL192W, strain arf1, stronger effect = lower value 1.01 | locus YDR001C, strain nth1, stronger effect = lower value 1.02 | locus YDR069C, strain doa4, stronger effect = lower value 1.03 | locus YDR101C, strain arx1, stronger effect = lower value 0.98 | locus YDR137W, strain rgp1, stronger effect = lower value 1.05 | locus YDR159W, strain sac3, stronger effect = lower value 1.03 | locus YDR162C, strain NBP2, stronger effect = lower value 1.01 | locus YDR195W, strain ref2 1.04 | locus YDR297W, strain sur2, stronger effect = lower value 1.03 | locus YDR318W, strain mcm21, stronger effect = lower value 0.999 | locus YDR334W, strain swr1, stronger effect = lower value 1.02 | locus YDR335W, strain msn5, stronger effect = lower value 1.02 | locus YDR388W, stronger effect = lower value 0.988 | locus YDR392W, strain spt3, stronger effect = lower value 0.989 | locus YDR502C, strain sam2, stronger effect = lower value 0.989 | locus YEL003W, strain gim4, stronger effect = lower value 1.02 | locus YEL037C, strain rad23, stronger effect = lower value 1.01 | locus YEL061C, strain CIN8 (second series), stronger effect = lower value 1.02 | locus YEL061C, strain CIN8, stronger effect = lower value 1.01 | locus YER015W, strain faa2, stronger effect = lower value 1.02 | locus YER016W, strain bim1, stronger effect = lower value 1.02 | locus YER110C, stronger effect = lower value 0.98 | locus YER111C, strain swi4, stronger effect = lower value 1.01 | locus YER155C, strain BEM2 (second series), stronger effect = lower value 1.02 | locus YER155C, strain BEM2, stronger effect = lower value 0.986 | locus YER167W, strain BCK2, stronger effect = lower value 1 | locus YFR010W, strain ubp6, stronger effect = lower value 1.02 | locus YGL078C, strain dbp3, stronger effect = lower value 0.972 | locus YGL086W, strain mad1, stronger effect = lower value 0.983 | locus YGL167C, strain pmr1, stronger effect = lower value 1.02 | locus YGL173C, strain kem1, stronger effect = lower value 1.02 | locus YGL227W, strain vid30, stronger effect = lower value 1.03 | locus YGL240W, strain doc1, stronger effect = lower value 1.03 | locus YGL248W, strain PDE1, stronger effect = lower value 1.03 | locus YGL253W, strain hxk2, stronger effect = lower value 1.02 | locus YGR135W, strain pre9, stronger effect = lower value 1.02 | locus YGR229C, strain SMI1, stronger effect = lower value 1.02 | locus YGR252W, strain gcn5, stronger effect = lower value 1.17 | locus YHR013C, strain ard1, stronger effect = lower value 1.03 | locus YHR027C, strain rpn1, stronger effect = lower value 1.02 | locus YHR030C, strain SLT2, stronger effect = lower value 0.987 and 0.98 | locus YHR079C, strain IRE1 (second series), stronger effect = lower value 0.983 | locus YHR079C, strain IRE1, stronger effect = lower value 0.983 | locus YHR094C, strain hxt1, stronger effect = lower value 0.999 | locus YHR129C, strain ARP1, stronger effect = lower value 1.01 | locus YHR142W, strain chs7, stronger effect = lower value 1.03 | locus YHR200W, strain rpn10, stronger effect = lower value 0.976 | locus YIL066C, strain RNR3, stronger effect = lower value 1.01 | locus YIL073C, strain SPO22, stronger effect = lower value 0.961 | locus YIL125W, strain kgd1, stronger effect = lower value 0.994 | locus YIR030C, strain dcg1, stronger effect = lower value 0.995 | locus YJL092W, strain hpr5, stronger effect = lower value 1.02 | locus YJL095W, strain BCK1 (second series), stronger effect = lower value 1.02 | locus YJL095W, strain BCK1, stronger effect = lower value 1.05 and 0.988 | locus YJL115W, strain asf1, stronger effect = lower value 1.04 | locus YJL129C, strain trk1, stronger effect = lower value 1.04 | locus YJL134W, strain LCB3, stronger effect = lower value 0.986 | locus YJL154C, strain vps35, stronger effect = lower value 1.01 | locus YJL164C, strain tpk1, stronger effect = lower value 1 | locus YJL166W, strain qcr8, stronger effect = lower value 1.03 | locus YJL168C, strain set2, stronger effect = lower value 0.989 | locus YJL187C, strain SWE1 (second series), stronger effect = lower value 1.01 | locus YJR043C, strain POL32, stronger effect = lower value 1.01 | locus YJR066W, strain TOR1, stronger effect = lower value 0.917
